RORg inh – ROR gamma (mouse) transcription inhibition. P51450. Drosophila S2 Gal4-RORgamma UAS-luciferase reporter, 20 h. Potency, µM (series often up to 53.6 µM), for the others: top-dose activity change, negative = inhibition, usual class: inhibitors. 310,000 tested, 5.4% active; also: potency is read from the fitted curve at half-maximal effect; nearly all actives have a fitted effect of over 60% in size
Target sequence (P51450 whole entry, looked up, the tested form may be a part): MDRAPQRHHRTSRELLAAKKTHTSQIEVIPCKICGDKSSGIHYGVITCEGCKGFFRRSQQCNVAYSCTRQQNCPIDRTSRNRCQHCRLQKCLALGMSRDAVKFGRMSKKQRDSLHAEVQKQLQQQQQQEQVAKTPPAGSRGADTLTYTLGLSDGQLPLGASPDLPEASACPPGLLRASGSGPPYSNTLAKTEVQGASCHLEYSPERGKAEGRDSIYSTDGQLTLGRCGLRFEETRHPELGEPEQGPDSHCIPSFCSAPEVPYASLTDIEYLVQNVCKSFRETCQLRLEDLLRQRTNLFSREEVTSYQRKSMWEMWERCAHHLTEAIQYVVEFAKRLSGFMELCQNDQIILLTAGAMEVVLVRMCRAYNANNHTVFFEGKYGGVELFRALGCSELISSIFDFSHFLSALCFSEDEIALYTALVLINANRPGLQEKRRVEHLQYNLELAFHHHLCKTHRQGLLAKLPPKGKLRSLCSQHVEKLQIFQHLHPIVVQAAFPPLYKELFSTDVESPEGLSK
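ROR gamma transcriptional activity was tracked as Gal4-UAS luciferase output in stably transfected Drosophila Schneider cells, with compound added 1 hr before 700 uM copper sulfate induction and a 20 hr ambient-temperature incubation.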
ELG1 repair inh – blocks ELG1-dependent DNA repair in HEK293T cells; HEK293T ELG1-luciferase reporter, luminescence, 16 h; DNA damage induced by 5-fluorouridine; Potency, µM (doses to about 46.1 µM), for inactives: at the top dose activity change, negative = inhibition, actives largely listed as inhibitors; 330,000 tested, 2.3% active; AID 504467; also: potency is read from the fitted curve at half-maximal effect; nearly all actives have a fitted effect of over 55% in size
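5-Fluorouridine DNA damage + compound/DMSO, 2,000 cells/well, 16 h, 37 °C/5% CO2. ONE-Glo, 30 min RT, luminescence. Readout = decrease in reporter signal.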
DT40 TDP1 CPT – growth inhibition of DT40 Tdp1-/-;hTDP1 cells with camptothecin (screen for TDP1 inhibitors); chicken DT40 Tdp1-/-;hTDP1 cells + 20 nM CPT, ATP luminescence, 48 h; Potency, µM (series often up to 46.2 µM), without a hit: top-dose activity change, negative = growth inhibition, actives largely listed as inhibitors; 420,000 tested, 12% active; also: potency is read from the fitted curve at half-maximal effect; nearly all actives have a fitted effect of over 55% in size
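Chicken DT40 Tdp1-/- cells complemented with human TDP1, 400 cells/well, exposed to compounds plus 20 nM camptothecin for at least 48 h at 37 C; viability read as ATP content by CellTiter-Glo luminescence.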
DT40 TDP1 no CPT – qHTS for Inhibitors of human tyrosyl-DNA phosphodiesterase 1 (TDP1): qHTS in cells in absence of CPT | DT40 Tdp1-/- hTDP1 cells, no CPT, ATP luminescence, 48 h | Potency, µM (series often up to 46.2 µM), without a hit: at the top dose activity change, negative = growth inhibition, actives largely listed as inhibitors | 420,000 tested, 15% active | AID 686978, 2013; also: potency is read from the fitted curve at half-maximal effect; nearly all actives have a fitted effect of over 55% in size
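Chicken DT40 Tdp1-/- cells complemented with human TDP1, screened without camptothecin (DMSO vehicle only), 400 cells/well. Compounds pin-transferred, cells incubated at 37 °C for at least 48 hr. Growth read as ATP-dependent luminescence (CellTiter-Glo, 30 min at RT).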
IL-1B inflam inh – inflammasome signaling inhibition, IL-1 beta readout; 360,000 tested, 4.7% active; activity change, % at 57.5 µM; THP-1 LPS/ATP IL-1B secretion, AlphaLISA, 16 h; stronger effect = lower value; in the data active = activity change below about -50%; inconclusive = mostly about -30% to -49%
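THP-1 cells pretreated 1 hr with compounds (up to 57.5 uM final), then stimulated with LPS (250 ng/mL final) plus ATP (1.25 mM final); secreted IL-1B measured by AlphaLISA after 16 hr, decreased signal indicating inhibition.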
Gal4-VP16 FLuc – Gal4-VP16 reporter inhibition counter-screen. Drosophila S2 Gal4-VP16 UAS-luciferase, luminescence, 20 h. AID 2546. 310,000 tested, 3.5% active. Potency, µM (top dose mostly 53.6 µM), for inactives: at the top dose activity, negative = inhibition, actives largely listed as inhibitors;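 also: Gal4-VP16 expression switched on by copper sulfate through the metallothionein promoter; potency is read from the fitted curve at half-maximal effect; nearly all actives have a fitted effect of over 50% in size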
* = called active by the depositor; ? = inconclusive; . = no result given; [ ] = another dose, or the depositor's remark. Sampled rows, rich in hits. Any-hit rate of the full collection: about 21%. Unless noted, calls follow the shape of the dose curve; as a rule, active = well fitted curve in the direction sought with a large enough effect; inconclusive = small, poorly fitted or top-dose-only effect, or another doubt; inactive = no such curve, though single readings can be large; an effect the other way counts as inactive or inconclusive. % is scaled to controls: 0 for no effect and ±100 for the full control effect.

SMILES	RORg inh	ELG1 repair inh	DT40 TDP1 CPT	DT40 TDP1 no CPT	IL-1B inflam inh	Gal4-VP16 FLuc
COc1ccccc1CNC(=O)C1CCN(Cc2nc(-c3ccc(OC)c(OC)c3)oc2C)CC1	.	.	-13.3%	?	.	.
Cc1[nH]nc2c1C(c1cn[nH]c1-c1ccc(F)cc1)C(C#N)=C(N)O2 (stereo unspecified)	0.1%	-6.4%	?	?	-80.4*	-6.1%
CC(=O)c1ccc([N+](C)(C)C)cc1	.	.	16.7%	-1.5%	.	.
COc1ccc(/C=C2\CCCc3c2nc2ccccc2c3C(=O)O)cc1OC	5.8%	?	.	.	.	6.0%
Cc1ccc(NC(=O)CSc2nnc(-c3ccccc3)n2C)cc1	.	.	-1.1%	-19.6%	.	.
Cc1ccc(C(=O)N[C@H](C(=O)Nc2sccc2C(N)=O)C(C)C)cc1	21.7%	?	-16.0%	?	45.7	2.0%
COc1cccc(C(=O)c2ccccc2C(=O)O)c1	.	.	-3.9%	9.2%	34.2	.
Cc1ccccc1-n1c(C)n[nH]c1=S	?	1.5%	-17.6%	-2.2%	-8.0	-5.3%
O=C(O)CCCCC1SCC2NC(=O)NC21 (stereo unspecified)	10.0%	12.2%	5.5%	4.7%	-56.5*	-4.4%
CCOc1ccc(/C=C/C(=O)Nc2cccc(C(C)=O)c2)cc1	1.12µM*	?	-85.1%	0.581µM*	-2.3	4.47µM*
Cc1c(CCC(=O)O)c(=O)oc2cc3occ(-c4ccc(F)cc4)c3cc12	2.82µM*	4.2%	0.4%	-5.5%	11.1	?
O=C(N/N=C/c1ccc[nH]1)c1ccc(O)cc1	8.91µM*	?	-3.3%	6.6%	6.9	?
O=C(CCN1CCN(C(c2ccccc2)c2ccccc2)CC1)N/N=C/c1ccc(O)cc1	-7.0%	-3.9%	?	?	-12.5	19.1%
COc1ccccc1CNC(=O)CS(=O)(=O)c1ccccc1	15.5%	11.2%	9.5%	3.9%	11.8	2.0%
N#CC(c1ccccc1)c1ccc(C(=O)c2ccc(F)cc2)cc1 (stereo unspecified)	1.4%	?	-55.6%	23.1µM*	4.0	?
C=CCc1ccccc1OCC(O)CN(C(C)C)C(C)C (stereo unspecified)	-15.9%	-7.3%	-24.5%	23.1µM*	-16.7	-0.9%
CC(C)c1ccc(Nc2nc(NCc3ccco3)nc(N3CCOCC3)n2)cc1	12.3%	?	?	?	-21.5	-3.9%
CCOc1ccc(NC(=O)CSc2nc3c(c(=O)n2C)SC(C)C3)cc1 (stereo unspecified)	?	?	16.4µM*	?	18.2	0.2%
CCOc1ccc(NS(=O)(=O)c2ccc(NC(=S)NC(C)=O)cc2)cc1	27.1%	0.6%	23.1µM*	23.1µM*	33.5	-8.6%
CC(=O)c1ccc(NC(=O)CCc2nc3sc4c(c3c(=O)[nH]2)CCCC4)cc1	.	-12.0%	?	?	-5.6	.
c1ccc2sc(-n3cc(C4CCCCC4)nn3)nc2c1	.	.	?	?	75.8	.
Cc1ccc(CSc2nnc3ccc(-c4ccncc4)nn23)cc1	-14.5%	-6.9%	-5.4%	-26.3%	-25.7	-5.0%
CCOC(=O)C1CCN(C(=O)C2CCN(S(=O)(=O)c3c(C)noc3/C=C/c3ccc(C)cc3)CC2)CC1	.	.	?	5.17µM*	.	.
CN(C1CCCCC1)S(=O)(=O)c1ccc(NC(=O)Cn2nc(-c3ccc(F)cc3)ccc2=O)cc1	22.4%	-16.2%	?	20.6µM*	6.1	-5.4%
Cc1cn([C@H]2C[C@H](O)[C@@H](CNCc3ccc(F)c(N4CCOCC4)c3)O2)c(=O)[nH]c1=O	.	.	10.4%	6.4%	21.5	.
SMILES	RORg inh	ELG1 repair inh	DT40 TDP1 CPT	DT40 TDP1 no CPT	IL-1B inflam inh	Gal4-VP16 FLuc
O=C(NCc1cccs1)c1nn(-c2ccccc2Cl)nc1CO	.	.	-19.8%	?	.	.
Cc1ccc2c(CN3CCN(S(=O)(=O)c4ccc(Cl)cc4)CC3)cc(=O)oc2c1C	.	?	?	16.4µM*	12.8	.
CCOC(=O)C1CCCN(C(=S)Nc2ccc(C)cc2C)C1 (stereo unspecified)	11.2µM*	-1.2%	-3.0%	0.9%	-12.4	?
Cc1ccc(NC(=O)c2sc3nc(C)nc(N4CCN(c5ccccn5)CC4)c3c2C)c(C)c1	9.9%	?	-26.1%	?	-60.2*	-3.5%
COc1ccc(NS(=O)(=O)c2cccc(NC(=O)c3ccccn3)c2)cc1	?	?	20.6µM*	?	-6.4	?
Cc1ccccc1C(=O)N1CCC(N2CCN(Cc3ccc(F)cc3)C(=O)C2=O)CC1	.	.	1.6%	4.6%	.	.
CCc1n[nH]c(=S)n1/N=C/c1ccc(N(C)c2ccccc2)cc1	4.47µM*	?	?	?	4.6	?
O=C(Nc1ccc(C(=O)N2CCCCC2)cc1)c1nsc2ccccc12	.	.	20.6µM*	20.6µM*	.	.
Cc1cnc(-n2ncc(C(=O)N(CCO)C(C)C)c2-c2cccs2)nc1-c1ccc(F)cc1	.	.	-4.4%	?	.	.
CCN(CCO)C(=O)c1ccc2nc(Cc3ccc(OC)cc3)oc2c1	.	.	-2.1%	-17.4%	10.1	.
CC(=O)N1CCc2c(sc3c2c(=O)n(CCc2ccccc2)c(=O)n3Cc2cccc(C)c2)C1	.	.	14.6µM*	16.4µM*	.	.
[O-]/[N+](=C\c1ccccc1)c1ccc(Br)cc1	.	?	?	16.4µM*	1.0	.
S=C(NCc1ccccn1)NN=Cc1ccccn1	.	.	0.146µM*	0.146µM*	93.7	.
COc1ccccc1N1CCN(C(=O)CCNS(=O)(=O)c2ccc(Br)s2)CC1	16.0%	-8.5%	23.1µM*	18.4µM*	-5.9	-10.0%
Cn1cc(C(=O)[C@@H]2CCc3[nH]cnc3C2)c2ccccc21	0.7%	.	.	.	.	-5.6%
CCc1ccc(-c2nn(CC(=O)NC3CCCCC3)c3c2cnc2ccc(F)cc23)cc1	.	.	-11.6%	10.5%	.	.
C(=N\Nc1ccccn1)/c1cccnc1	-33.9%	42.1%	3.5%	0.1%	41.2	-16.2%

High-throughput results (PubChem)
